# Screening results: PubChem BioAssay, National Center for Advancing Translational Sciences (NCATS)
# Pf growth 96h – Primary qHTS for delayed death inhibitors of the malarial parasite plastid, 96 hour incubation; P. falciparum luciferase reporter growth, 96 h; Potency, µM (doses to about 28.7 µM), most hits filed as inhibitors; hit rate 6.9% among 320,000
#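 Delayed-death screen, second-generation endpoint: infected erythrocytes, 2% hematocrit, 0.05% parasitemia final; 96 hours at 37 C, 5% CO2; luciferase detection reagent; luminescence decrease equals reduced growth.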
# Shiga toxin inh – A qHTS for Small Molecule Inhibitors of Shiga Toxin; hit rate 9.2% among 290,000; Vero cells, Shiga toxin protein synthesis inhibition reporter; inhibition, % at 38.7 µM; AID 2315, 2010; in the data active = inhibition mostly above about 28%, no sharp cut-off; inactive = mostly below about 43%
# NS1 inh – qHTS Assay for Inhibitors of Influenza NS1 Protein Function | hit rate 0.4% among 270,000 | Potency, µM (series often up to 46.1 µM) | AID 2326, 2010; calls by dose curve; note: actives are rising curves; nearly all actives have a fitted effect of over 50% in size
#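 Compounds were scored for reversing the slow growth caused by influenza A NS1 in S. cerevisiae, measured by optical density at 600 nm. Assay medium contained 2% galactose at pH 6.0; NS1-free yeast of the same strain were the positive control.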
# Pf growth 48h – Primary qHTS for delayed death inhibitors of the malarial parasite plastid, 48 hour incubation. Potency, µM (top dose mostly 28.7 µM), actives largely listed as inhibitors. P. falciparum luciferase growth in erythrocytes, 48 h. hit rate 5.9% among 310,000
#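 Erythrocytes infected with P. falciparum carrying an integrated firefly luciferase reporter (2% hematocrit, 0.1% parasitemia final) were exposed to compounds in RPMI 1640 with 0.5% Albumax at 37 C, 5% CO2. Growth inhibition was scored as reduced luminescence.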
# SARS PLP yeast – qHTS of Yeast-based Assay for SARS-CoV PLP; S. cerevisiae expressing SARS-CoV PLpro, growth rescue; Potency, µM (titrated, usually from 32.9 µM), hits mostly activators; hit rate 0.19% among 330,000; calls by dose curve; note: nearly all actives have a fitted effect of over 55% in size
# Cycloheximide cs – Cycloheximide Counterscreen for Small Molecule Inhibitors of Shiga Toxin. hit rate 12% among 300,000. max response, %. cell reporter, cycloheximide protein synthesis inhibition counterscreen. AID 2314, 2010; in the data active = max response mostly above about 13%, no sharp cut-off; inactive = mostly below about 14%; note: read at 38.3 µM for the half of the compounds with a filed dose
# A number is an active result; . = inactive; ? = inconclusive; / = not tested or not shown. In the library only some 21% were active in any assay of this set; here they are far more common. Unless noted, calls come from the whole dose curve; as a rule, active = well fitted inhibition curve with a large enough effect; inconclusive = small, poorly fitted or top-dose-only effect, or another doubt; inactive = no such curve, though single readings can be large or run the other way.
SMILES,Pf growth 96h,Shiga toxin inh,NS1 inh,Pf growth 48h,SARS PLP yeast,Cycloheximide cs
O=C(CN1C(=O)NC2(CCc3ccccc32)C1=O)c1ccccc1 (centres undefined),.,.,.,.,.,.
Cc1ccc(OCC(=O)Nc2ccc3c(c2)C(=O)NC3=O)cc1,?,.,.,.,.,.
Cc1nc(N)nc(N/N=C/c2ccccc2)n1,.,40.7,.,.,.,14.0
Cc1ccc(CNC(=O)CN2C(C)CCCC2C)cc1 (centres undefined),.,.,.,.,.,.
Cc1c(C(=O)Cc2ccccc2)n(C)c2ccccc12,.,.,/,.,.,25.1
CC(C)(CNC(=O)CC1C(=O)NCCN1Cc1cccc(F)c1F)N1CCOCC1 (centres undefined),.,.,.,.,.,.
COCCCNC(=O)CSc1nc2ccccc2c(=O)n1CCCN1CCCCC1,.,.,.,.,.,.
CCOC(=O)c1ccc(NC(=O)COC)cc1,15µM,35,.,.,.,11
Cc1ccc(C(=O)NNC(=S)NC(=O)c2ccco2)cc1,?,.,.,?,.,.
Cc1cc(/C=N\NC(=O)COc2cccc3cccnc23)c(C)n1-c1ccc(Br)cc1,2.3µM,.,.,5.9µM,.,.
Cc1ccc2c(c1)NC(=O)C(CC(=O)NCCN(C)C)O2 (centres undefined),1.7µM,.,.,/,.,.
O=C(Cn1ccc2ccccc2c1=O)NCCC(=O)N1CCN(c2cccc(Cl)c2)CC1,7.4µM,.,.,/,.,.
O=C(c1ccco1)N(Cc1ccc2c(c1)OCO2)Cc1cc2cc3c(cc2[nH]c1=O)OCO3,12µM,.,.,.,.,.
CCCC(=O)c1c[nH]c(C(=O)NCCc2ccccn2)c1,.,.,.,.,.,16
O=C(NCc1csc(-c2cccs2)n1)C1CCCCC1,.,76.2,.,.,.,28.6
COc1cc(/C=C2/C(=N)N3OC(C)=CC3=NC2=O)ccc1OC(=O)c1ccco1,13µM,.,/,.,.,.
Cc1cccc(C)c1NC(=O)CN(C)C(=O)CC1Sc2ccccc2NC1=O (centres undefined),.,/,/,.,.,/
CC(C)N1CCC(N2CCN(C3CCCC3)CC2CCO)CC1 (centres undefined),13µM,.,.,.,.,.
COCCCn1c(-c2ccc(OC)cc2)nc2nc3ccccc3nc21,/,.,.,.,.,.
CCCCn1c(N)c(N(CCOC)C(=O)C(C)N2C(=O)c3ccccc3C2=O)c(=O)[nH]c1=O (centres undefined),.,/,/,.,.,/
CN1CCN(CCNC(=O)Nc2ccc(Cl)cc2)CC1,?,.,.,.,.,.
Cc1nc(C)c(Oc2cccc(C(F)(F)F)c2)c(=O)[nH]1,.,.,.,.,.,.
N/C(CCS(=O)(=O)c1ccc(Cl)cc1)=N\OC(=O)c1ccc(Cl)cc1,?,.,.,?,.,.
Cc1ccc(-n2cc(CNC(C)c3cnn(C)c3C)c(-c3ccc(F)cc3)n2)cc1 (centres undefined),?,.,.,?,.,.
O=C(O)c1cccc(Nc2c3ccccc3nc3ccccc23)c1,.,87,.,?,.,107
SMILES,Pf growth 96h,Shiga toxin inh,NS1 inh,Pf growth 48h,SARS PLP yeast,Cycloheximide cs
CC(C)Oc1cccc(C(=O)C2CCCN(Cc3ccon3)C2)c1 (centres undefined),?,.,.,.,.,8.4
Cc1cc(N2C(=O)C(O)=C(C(=O)c3cc4ccccc4o3)C2c2cccc(Cl)c2)no1 (centres undefined),?,.,.,.,.,.
CCOC(=O)c1nnc(-c2ccccc2)nc1Sc1ccccc1Cl,?,.,.,/,.,.
Cc1ccc(SC[C@H](Cc2ccccc2)N2CCN(CCc3ccccc3)CCC2=O)cc1,?,.,.,?,.,.
Oc1ccc(C2=NN(c3ccccc3)C(c3ccc(F)cc3)C2)cc1 (centres undefined),?,.,.,9.3µM,.,.
CCN(CC(=O)NC1CCS(=O)(=O)C1)S(=O)(=O)c1ccc(C)c(C)c1 (centres undefined),.,.,?,.,.,.
O=C(NCCCc1ccccc1)C1CCC(=O)N(Cc2ccc(Cl)cc2)C1 (centres undefined),?,38.2,.,.,.,35.5
Cc1cccc(N=Cc2[nH]c3ccc(Br)c(Cl)c3c2O)c1,.,62.8,.,14.7µM,.,.
CCn1cc(Br)c(C(=O)Nc2ccc(F)cc2F)n1,.,45,.,.,.,25
O=C(CN(Cc1ccco1)C(=O)c1cc(=O)[nH]c2ccccc12)Nc1ccccc1Br,9.28µM,.,.,?,.,.
CSCCC(NC(=O)c1ccccc1)C(=O)NNC(=O)c1csc(N2CCOCC2)n1 (centres undefined),.,.,.,.,.,.
CN(C)CCCN(C(=O)c1ccc2c(c1)CCCC2)c1nc2c(F)cccc2s1,?,24,.,9.3µM,.,17
CC(Sc1nnc(N)s1)C(=O)Nc1ccc2c(c1)OCCO2 (centres undefined),.,.,.,.,.,.
COc1ccccc1N(CC(=O)NCCN1CCOCC1)S(=O)(=O)c1ccc(C)cc1,.,/,/,.,.,/
Cc1ccc(Nc2ccc([N+](=O)[O-])nc2[N+](=O)[O-])cc1,?,.,.,?,.,22
CCc1ccc(NC(=O)c2ccc3nc(N)sc3c2)cc1,/,68,.,.,.,62
COCCCNC(=S)NNC(=S)Nc1ccccc1,.,40.0,.,.,.,26.9
Cc1cc(OC(=O)c2ccc(C(C)(C)C)cc2)c([N+](=O)[O-])c(=O)[nH]1,.,.,.,.,.,.
Cc1ccc(O)c(C(CC(=O)NC(C)C)c2ccccc2)c1 (centres undefined),13.1µM,.,.,.,.,.
O=C(O)[C@H](Cc1ccccc1)Nc1ccc([N+](=O)[O-])cn1,.,.,.,.,.,.
COCCOCCn1c(CCCO)nc2ccccc21,.,.,.,.,.,.
O=S(=O)(Nc1cccc(Cl)c1)c1ccc2oc(=S)[nH]c2c1,.,.,/,.,.,.
CCOC(=O)c1c(S(=O)(=O)N2CCCC(C(=O)Nc3ccc(C)cn3)C2)c(C)n(C)c1C (centres undefined),.,.,.,13µM,.,.
CC12CCC(C(=O)N3CCC(Cc4ccccc4)CC3)(C(=O)C1=O)C2(C)C (centres undefined),.,.,/,.,.,.
